Reference: PubChem BioAssay (Tox21)
Values without a mark were called inactive. Records with an inconclusive call do not appear. Where a call stands in place of a potency, no number is given. Active and inactive are the calls of the source. Unless noted, calls follow the shape of the dose curve; as a rule, active = well fitted curve in the direction sought with a large enough effect in the repeat runs; inconclusive = weak or mixed curves; inactive = no such curve, though single readings can be large; an effect the other way counts as inactive or inconclusive.

Assays:
[1] = qHTS assay to identify small molecule agonists of the estrogen receptor alpha (ER-alpha) signaling pathway in the presence of an antagonist - cell viability counter screen (AID 1259386); also: nearly all actives have a fitted effect of over 30% in size; also: potency is read from the fitted curve at half-maximal effect
How it was run: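 Compounds tested at 15 concentrations for 22 h at 37C alongside 10.0nM (final) ICI-182,780 antagonist, in VM7Luc4E2 cells grown in phenol red-free, charcoal-stripped medium. Viability read by CellTiter-Fluor fluorescence after 1 h reagent incubation.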

[2] = target: Progesterone receptor (Homo sapiens) (UniProt P06401); experiment: qHTS assay to identify small molecule agonists of the progesterone receptor (PR) signaling pathway (AID 1346784; calls by dose curve; also: nearly all actives have a fitted effect of over 30% in size)
How it was run: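 PR-UAS-bla HEK 293T cells carrying a UAS-driven beta-lactamase reporter were seeded in medium with 2% charcoal-stripped FBS, preincubated 6 hr at 37C, then exposed to compounds in DMSO for 16 hr; agonism was read by LiveBLAzer B/G FRET fluorescence.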

[3] = target: Progesterone receptor (Homo sapiens) (UniProt P06401); experiment: qHTS assay to identify small molecule antagonists of the progesterone receptor (PR) signaling pathway (AID 1346795; active = well fitted inhibition curve with a large enough effect in the signal ratio in the repeat runs, not every such curve was filed as active; the % refers to the signal ratio)
How it was run: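 PR-UAS-bla HEK293T cells carrying a UAS-driven beta-lactamase reporter were plated in medium with 2% charcoal-stripped FBS and rested 6 hr at 37C. Compounds were added with 1 nM R5020 (final) for 16 hr, then FRET substrate loaded 2 hr at room temperature.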

[4] = qHTS assay to identify small molecule antagonists of the TGF-beta/Smad signaling pathway - cell viability counter screen (AID 1346824); also: nearly all actives have a fitted effect of over 50% in size
How it was run: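 SBE-bla HEK 293T cells were plated overnight at 37 C, then given compounds in DMSO plus TGF-beta1 (added as 0.25 ng/mL solution) for 5 hr. After the bla read, CellTiter-Glo was added to the same wells and luminescence read after 30 min at room temperature.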

[5] = qHTS assay to identify small molecule agonists of the TGF-beta/Smad signaling pathway - cell viability counter screen (AID 1346829); also: top concentration of the series differs between compounds; nearly all actives have a fitted effect of over 45% in size
How it was run: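 Compound-treated SBE-bla HEK 293T cells (5 hr, 37 C) were assessed for viability with CellTiter-Glo in parallel with the reporter read.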

[6] = target: Thyrotropin-releasing hormone receptor (Homo sapiens) (UniProt P34981); experiment: qHTS assay to identify small molecule antagonists of the thyrotropin-releasing hormone receptor (TRHR) signaling pathway (AID 1346877; active = well fitted inhibition curve with a large enough effect in the repeat runs, not every such curve was filed as active; also: series mostly up to about 51 µM)
How it was run: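 Antagonist mode: after a 5 min room-temperature compound exposure, cells were stimulated with 1 nM (final) TRH. Dye-loaded TRHR-HEK293 cells were used, and calcium-dependent fluorescence was followed for 3 min, with 15-point titrations run in triplicate.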

[7] = target: Thyrotropin-releasing hormone receptor (Homo sapiens) (UniProt P34981); experiment: qHTS assay to identify small molecule agonists of the thyrotropin-releasing hormone receptor (TRHR) signaling pathway (AID 1346891; calls by dose curve; also: series mostly up to about 58 µM)
How it was run: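 TRHR-expressing HEK293 cells were plated 18 h at 37 °C/5% CO2, loaded with calcium dye 2 h at 37 °C, then given compound in DMSO; fluorescence was read kinetically for 3 min at 1 s intervals.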

[8] = Human pregnane X receptor (PXR) small molecule agonists, qHTS cell viability counter screen (AID 1346977); also: nearly all actives have a fitted effect of over 50% in size; also: potency is read from the fitted curve at half-maximal effect
How it was run: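 PXR-Luc HepG2 cells in medium with 5% charcoal-stripped FBS were pre-incubated 5hr, then exposed to compounds for 24hr at 37C. Viability was read in the same wells by CellTiter-Fluor fluorescence, reagent added after 23hr with a 1hr incubation.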

[9] = Caspase-3/7 induction in HepG2 cells by small molecules, qHTS assay (AID 1346978); also: nearly all actives have a fitted effect of over 15% in size
How it was run: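 Wild-type HepG2 cells (2,000/well) were settled 5 h at 37 C, 5% CO2, then exposed to compounds in DMSO for 17 h. Caspase-3/7 activity was read by luminescence 30 min after adding Caspase-Glo 3/7 reagent at room temperature.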

[10] = Caspase-3/7 induction in CHO-K1 cells by small molecules, qHTS cell viability counter screen (AID 1346979); also: nearly all actives have a fitted effect of over 35% in size; also: potency is read from the fitted curve at half-maximal effect
How it was run: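 Wild-type CHO-K1 cells were seeded at 1,500 per well, rested 5hr at 37 C, then exposed to compounds in DMSO. After 16hr, CellTiter-Fluor reagent was added and fluorescence read 1hr later as the viability measure.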

[11] = Caspase-3/7 induction in CHO-K1 cells by small molecules, qHTS assay (AID 1346980); also: nearly all actives have a fitted effect of over 15% in size
How it was run: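 Wild-type cells were seeded at 1,500 per well and settled 5 hr at 37 C, 5% CO2, then exposed to DMSO-dissolved compounds for 17 hr. Caspase-Glo 3/7 reagent was added, and luminescence was read after 30min at room temperature.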

[12] = target: Nuclear receptor subfamily 1 group I member 2 (Homo sapiens) (UniProt O75469); experiment: Human pregnane X receptor (PXR) small molecule agonists, qHTS assay (AID 1346982); also: nearly all actives have a fitted effect of over 35% in size; also: potency is read from the fitted curve at half-maximal effect
How it was run: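 Agonist mode: luminescence from ONE-Glo after 24 h compound exposure at 37C in HepG2 cells carrying hPXR-responsive CYP3A4 luciferase, plated in charcoal-stripped serum medium 5 h beforehand.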

[13] = target: Nuclear receptor subfamily 1 group I member 2 (Rattus norvegicus) (UniProt Q9R1A7); experiment: Rat pregnane X receptor (rPXR) activation by small molecules, qHTS assay (AID 1346983); settings: rPXR luciferase reporter cells, One-Glo luminescence, 24 h; max activation: active compounds read high; also: nearly all actives have a fitted effect of over 20% in size
How it was run: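 Cell-based rPXR luciferase reporter assay, 2,000 cells per well, rested 5hr at 37 C before compound addition in DMSO, then 24 hr at 37 C. One-Glo reagent was added and luminescence read after 30 min at room temperature.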

[14] = target: Nuclear receptor subfamily 1 group I member 2 (Homo sapiens) (UniProt O75469); experiment: Human pregnane X receptor (PXR) activation by small molecules, qHTS assay (AID 1346985); also: nearly all actives have a fitted effect of over 40% in size
How it was run: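 DPX-2 cells (HepG2 co-transfected with a PXR response element and a CYP3A4-promoter luciferase construct) were seeded at 2,000 per well, rested 5 hr at 37C, then exposed to DMSO-dissolved compounds for 24 hr. Activation was read as luciferase luminescence.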

[15] = target: Cytochrome P450 2D6 (Homo sapiens) (UniProt P10635); experiment: Cytochrome P450 Family 2 Subfamily D Member 6 (CYP2D6) small molecule antagonists: luciferase reporter qHTS assay (AID 1671196); also: nearly all actives have a fitted effect of over 50% in size; also: potency is read from the fitted curve at half-maximal effect
How it was run: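 CYP2D6 activity was followed as luminescence from its luciferin product after a 1 h NADPH-driven reaction at room temperature. Enzyme-substrate mix and compound were pre-incubated for 10 min, and the signal was read 20 min after adding detection reagent.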

[16] = qHTS assay to identify small molecule agonists of the TGF-beta/Smad signaling pathway (AID 1346859; active = well fitted activation curve with a large enough effect in the signal ratio in the repeat runs, not every such curve was filed as active; the % refers to the signal ratio; also: series mostly up to about 77 µM)
How it was run: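 HEK 293T cells stably carrying a beta-lactamase reporter driven by the Smad binding element were seeded overnight, exposed to DMSO-dissolved compounds for 5 hr at 37 C, 5% CO2, then loaded with FRET substrate for 2 hr at room temperature.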

[17] = Caspase-3/7 induction in HepG2 cells by small molecules, qHTS cell viability counter screen (AID 1346981); also: nearly all actives have a fitted effect of over 30% in size; also: potency is read from the fitted curve at half-maximal effect
How it was run: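 CellTiter-Fluor fluorescence measured viability in the same wells used for Caspase-Glo 3/7. HepG2 (wild type) at 2,000 cells/well were pre-incubated 5 hr, dosed, and given reagent at 16 hr, with 1 hr further at 37C.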

[18] = qHTS assay to identify small molecule antagonists of the progesterone receptor (PR) signaling pathway - cell viability counter screen (AID 1346798); also: nearly all actives have a fitted effect of over 50% in size; also: potency is read from the fitted curve at half-maximal effect
How it was run: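 PR-UAS-bla HEK293T cells in medium with 2% charcoal-stripped FBS were treated with compounds plus R5020 for 16 hr at 37C. Cell viability was then read by CellTiter-Glo luminescence after 30 min at room temperature in the same wells.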

[19] = qHTS assay to identify small molecule agonists of the progesterone receptor (PR) signaling pathway - cell viability counter screen (AID 1346799; calls by dose curve; also: nearly all actives have a fitted effect of over 45% in size)
How it was run: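 PR-UAS-bla HEK293T cells, 3,000 per well in medium with 2% charcoal-stripped FBS, were preincubated 6 hr at 37C, then exposed to compounds for 16 hr; viability was read as CellTiter-Glo luminescence after 30 min at room temperature.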

Sequence of Thyrotropin-releasing hormone receptor (Homo sapiens) (P34981 whole entry, looked up): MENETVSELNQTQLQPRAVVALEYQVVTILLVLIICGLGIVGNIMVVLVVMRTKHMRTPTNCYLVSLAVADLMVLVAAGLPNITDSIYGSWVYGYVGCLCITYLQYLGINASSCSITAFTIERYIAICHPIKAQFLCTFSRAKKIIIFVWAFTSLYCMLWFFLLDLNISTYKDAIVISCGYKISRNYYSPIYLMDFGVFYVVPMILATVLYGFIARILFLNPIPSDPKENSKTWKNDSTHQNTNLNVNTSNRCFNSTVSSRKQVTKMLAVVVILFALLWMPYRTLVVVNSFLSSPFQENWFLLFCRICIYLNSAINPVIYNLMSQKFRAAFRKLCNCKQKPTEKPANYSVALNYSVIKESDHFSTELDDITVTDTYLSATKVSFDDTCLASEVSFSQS
Sequence of Progesterone receptor (Homo sapiens) (P06401 whole entry, looked up): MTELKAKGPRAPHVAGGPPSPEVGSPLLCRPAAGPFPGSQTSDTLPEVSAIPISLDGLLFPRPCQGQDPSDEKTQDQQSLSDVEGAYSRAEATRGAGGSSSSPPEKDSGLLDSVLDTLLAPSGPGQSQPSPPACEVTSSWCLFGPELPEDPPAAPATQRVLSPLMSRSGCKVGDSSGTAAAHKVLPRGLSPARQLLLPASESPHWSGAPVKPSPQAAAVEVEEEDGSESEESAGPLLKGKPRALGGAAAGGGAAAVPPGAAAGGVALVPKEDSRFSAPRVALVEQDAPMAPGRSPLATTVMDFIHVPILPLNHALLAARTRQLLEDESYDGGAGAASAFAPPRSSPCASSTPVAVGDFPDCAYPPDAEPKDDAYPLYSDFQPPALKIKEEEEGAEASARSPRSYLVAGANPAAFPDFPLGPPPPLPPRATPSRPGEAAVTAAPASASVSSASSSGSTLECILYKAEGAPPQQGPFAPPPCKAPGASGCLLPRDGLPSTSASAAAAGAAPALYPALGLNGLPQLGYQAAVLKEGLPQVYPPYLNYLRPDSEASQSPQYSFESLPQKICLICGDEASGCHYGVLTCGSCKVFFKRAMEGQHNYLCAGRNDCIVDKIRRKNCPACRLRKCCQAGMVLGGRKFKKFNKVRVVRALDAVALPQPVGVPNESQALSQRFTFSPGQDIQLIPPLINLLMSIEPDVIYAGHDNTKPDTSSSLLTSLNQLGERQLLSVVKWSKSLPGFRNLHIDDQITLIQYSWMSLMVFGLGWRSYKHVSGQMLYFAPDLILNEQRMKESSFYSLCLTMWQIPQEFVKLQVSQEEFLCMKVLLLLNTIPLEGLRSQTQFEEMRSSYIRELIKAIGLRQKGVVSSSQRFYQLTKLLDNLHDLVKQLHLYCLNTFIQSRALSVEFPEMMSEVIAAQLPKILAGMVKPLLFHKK
Sequence of Cytochrome P450 2D6 (Homo sapiens) (P10635 whole entry, looked up): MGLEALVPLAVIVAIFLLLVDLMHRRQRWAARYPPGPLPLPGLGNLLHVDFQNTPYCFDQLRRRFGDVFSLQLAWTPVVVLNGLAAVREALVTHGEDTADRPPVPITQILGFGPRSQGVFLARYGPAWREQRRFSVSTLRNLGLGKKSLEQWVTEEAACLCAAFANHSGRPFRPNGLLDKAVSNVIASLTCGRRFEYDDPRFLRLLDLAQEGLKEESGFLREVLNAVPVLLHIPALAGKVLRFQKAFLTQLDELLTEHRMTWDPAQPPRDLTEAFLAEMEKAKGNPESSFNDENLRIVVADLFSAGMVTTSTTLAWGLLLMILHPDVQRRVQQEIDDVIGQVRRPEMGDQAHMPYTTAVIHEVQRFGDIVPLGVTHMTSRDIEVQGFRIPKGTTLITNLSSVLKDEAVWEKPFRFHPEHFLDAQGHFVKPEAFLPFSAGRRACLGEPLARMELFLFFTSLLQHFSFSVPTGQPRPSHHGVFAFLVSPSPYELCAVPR
Sequence of Nuclear receptor subfamily 1 group I member 2 (Homo sapiens) (O75469 whole entry, looked up): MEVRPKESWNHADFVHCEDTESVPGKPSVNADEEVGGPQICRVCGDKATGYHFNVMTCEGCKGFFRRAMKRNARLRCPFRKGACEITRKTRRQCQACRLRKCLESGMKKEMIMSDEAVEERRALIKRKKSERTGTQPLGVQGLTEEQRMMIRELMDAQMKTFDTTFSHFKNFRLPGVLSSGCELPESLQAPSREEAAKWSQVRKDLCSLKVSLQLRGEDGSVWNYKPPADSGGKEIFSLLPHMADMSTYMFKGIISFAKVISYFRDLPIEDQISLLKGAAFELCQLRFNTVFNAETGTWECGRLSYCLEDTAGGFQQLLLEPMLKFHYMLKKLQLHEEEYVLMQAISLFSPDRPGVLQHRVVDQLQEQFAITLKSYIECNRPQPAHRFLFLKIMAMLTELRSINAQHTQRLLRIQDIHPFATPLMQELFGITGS
Sequence of Nuclear receptor subfamily 1 group I member 2 (Rattus norvegicus) (Q9R1A7 whole entry, looked up): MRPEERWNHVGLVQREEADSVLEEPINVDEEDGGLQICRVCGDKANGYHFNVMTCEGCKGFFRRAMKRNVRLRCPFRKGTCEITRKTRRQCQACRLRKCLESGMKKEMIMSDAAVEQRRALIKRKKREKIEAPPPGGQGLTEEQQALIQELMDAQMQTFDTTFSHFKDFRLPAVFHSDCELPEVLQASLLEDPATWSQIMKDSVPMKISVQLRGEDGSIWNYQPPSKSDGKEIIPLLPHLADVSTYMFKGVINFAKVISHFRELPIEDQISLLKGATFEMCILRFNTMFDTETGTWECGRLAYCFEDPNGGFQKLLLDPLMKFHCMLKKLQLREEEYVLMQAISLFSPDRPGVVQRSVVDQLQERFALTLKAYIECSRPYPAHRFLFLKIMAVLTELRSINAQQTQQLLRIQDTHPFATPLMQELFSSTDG

SMILES: Cc1c(C)c2c(c(C)c1OC(=O)CCC(=O)O)CC[C@@](C)(CCC[C@H](C)CCC[C@H](C)CCCC(C)C)O2
- Potency [1]: inactive
- Potency [2]: inactive
- Potency [3]: inactive
- Potency [4]: inactive
- Potency [5]: inactive
- Potency [6]: inactive
- Potency [7]: inactive
- Potency [8]: inactive
- Potency [9]: inactive
- Potency [10]: inactive
- Potency [11]: inactive
- Potency [12]: 19.5 µM (active)
- max activation [13]: -1.35%
- Potency [14]: inactive
- Potency [15]: inactive

SMILES: N=C1C=CC(=C(c2ccc(N)cc2)c2ccc(N)cc2)C=C1
- Potency [1]: 24.3 µM (active)
- Potency [2]: inactive
- Potency [3]: inactive
- Potency [5]: inactive
- Potency [16]: inactive
- Potency [6]: inactive
- Potency [8]: 8.63 µM (active)
- Potency [9]: inactive
- Potency [10]: 12.2 µM (active)
- Potency [17]: 13.7 µM (active)
- Potency [12]: inactive
- Potency [15]: 6.33 µM (active)

SMILES: COc1c(C)c2c(c(O)c1C/C=C(\C)CCC(=O)O)C(=O)OC2
- Potency [1]: inactive
- Potency [2]: inactive
- Potency [18]: 0.119 µM (active)
- Potency [5]: inactive
- Potency [6]: inactive
- Potency [7]: inactive
- Potency [8]: inactive
- Potency [9]: inactive
- Potency [10]: 1.19 µM (active)
- Potency [11]: inactive
- Potency [12]: inactive
- max activation [13]: -5.38%
- Potency [14]: inactive
- Potency [15]: inactive

SMILES: Cc1cc2c(cc1C(F)(F)F)N(C(=O)Nc1ccc(Oc3cccnc3C)nc1)CC2
- Potency [1]: inactive
- Potency [2]: inactive
- Potency [19]: inactive
- Potency [5]: inactive
- Potency [8]: 43.9 µM (active)
- Potency [9]: inactive
- Potency [10]: 24.7 µM (active)
- Potency [11]: inactive
- Potency [17]: 27.7 µM (active)
- Potency [12]: 13.9 µM (active)
- Potency [15]: 22.8 µM (active)

SMILES: CN(C)c1ccc(SC#N)cc1
- Potency [1]: inactive
- Potency [2]: inactive
- Potency [18]: inactive
- Potency [19]: inactive
- Potency [5]: inactive
- Potency [16]: inactive
- Potency [6]: inactive
- Potency [7]: inactive
- Potency [8]: inactive
- Potency [11]: inactive
- Potency [17]: inactive
- Potency [12]: 9.69 µM (active)
- Potency [15]: 31.7 µM (active)

SMILES: N#CC1(c2ccc(F)cc2)CCC(=O)CC1
- Potency [1]: inactive
- Potency [2]: inactive
- Potency [19]: inactive
- Potency [4]: inactive
- Potency [5]: inactive
- Potency [16]: inactive
- Potency [6]: inactive
- Potency [7]: inactive
- Potency [8]: inactive
- Potency [9]: inactive
- Potency [10]: inactive
- Potency [11]: inactive
- Potency [17]: inactive
- Potency [12]: inactive
- Potency [15]: inactive

SMILES: CN(C)[C@@H]1C(=O)C(C(N)=O)=C(O)[C@@]2(O)C(=O)C3=C(O)c4c(O)cccc4C[C@H]3C[C@@H]12
- Potency [1]: inactive
- Potency [2]: inactive
- Potency [18]: inactive
- Potency [19]: inactive
- Potency [4]: inactive
- Potency [5]: inactive
- Potency [6]: inactive
- Potency [8]: inactive
- Potency [9]: inactive
- Potency [11]: inactive
- Potency [17]: inactive
- Potency [12]: inactive
- Potency [15]: inactive
